# G9a inh – inhibitors of human histone lysine methyltransferase G9a; Q96KQ7; G9a H3K9 monomethylation, AlphaScreen, 2 h; Potency, µM (top dose mostly 102 µM), most hits filed as inhibitors; 350,000 tested, 8.8% active; note: nearly all actives have a fitted effect of over 75% in size
# Target sequence (Q96KQ7 913-1193 limits assumed): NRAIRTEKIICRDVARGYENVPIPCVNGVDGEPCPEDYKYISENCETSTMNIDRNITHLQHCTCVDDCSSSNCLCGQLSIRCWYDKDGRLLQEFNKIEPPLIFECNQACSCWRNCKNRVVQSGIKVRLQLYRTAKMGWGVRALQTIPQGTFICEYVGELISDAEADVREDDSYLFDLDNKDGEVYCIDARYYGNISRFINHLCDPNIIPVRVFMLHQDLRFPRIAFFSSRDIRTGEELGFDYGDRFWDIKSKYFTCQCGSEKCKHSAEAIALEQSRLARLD
#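 Readings reflect AlphaScreen signal from monomethyl-H3K9 antibody detection. HMT at 20 nM; substrate b-H3K9 500 nM; cofactor SAM 20 uM; 2 h RT reaction; compounds tested as titrations in qHTS with 15 min preincubation.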
# BAZ2B inh – inhibitors of human BAZ2B bromodomain; Q9UIF8; AlphaScreen BAZ2B-H3K14Ac peptide displacement; Potency, µM (series often up to 114 µM), hits mostly inhibitors; 360,000 tested, 4.4% active; note: nearly all actives have a fitted effect of over 60% in size
#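 AlphaScreen displacement: compounds (up to 110uM) incubated 30 min at room temperature with a preformed 50 nM BAZ2B/50 nM biotinylated H3K14Ac peptide complex in PBS pH 7.4 with Tween-20. Donor and acceptor beads at 10 ug/mL final added, 20 min light-protected before reading.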
# PLK1 PBD block – inhibitors of human PLK1 polo-box domain binding; P53350; Plk1 PBD binding of FITC phosphopeptide, fluorescence polarization; Potency, µM, hits mostly inhibitors; 360,000 tested, 2.8% active; AID 720504; note: series mostly up to about 57 µM; nearly all actives have a fitted effect of over 65% in size
# JMJD2A Tudor – blocks the human JMJD2A Tudor domain; Potency, µM (titrated, usually from 114 µM), actives largely listed as inhibitors; AlphaScreen JMJD2A-Tudor / H3K4me3 peptide binding; 390,000 tested, 4.4% active; AID 504339; note: nearly all actives have a fitted effect of over 50% in size
# HP1b binding inh – HP1-beta chromodomain-methylated histone interaction inhibition. AlphaScreen HP1-beta / biotin-H3K9me3 peptide binding. P83916. AID 540317. 390,000 tested, 0.56% active. Potency, µM (top dose mostly 114 µM), actives largely listed as inhibitors; note: nearly all actives have a fitted effect of over 70% in size
# Target sequence (P83916 whole entry, looked up): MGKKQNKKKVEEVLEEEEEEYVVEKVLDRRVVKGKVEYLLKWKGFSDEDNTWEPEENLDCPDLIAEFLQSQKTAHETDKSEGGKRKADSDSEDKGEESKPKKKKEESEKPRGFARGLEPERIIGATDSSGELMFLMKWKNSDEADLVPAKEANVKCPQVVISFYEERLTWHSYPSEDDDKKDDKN
#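 Compound inhibition of the preformed complex between 50 nM HP1-beta and 50 nM biotinylated H3K9me3 peptide was read by AlphaScreen. Buffer was PBS pH 7.4 with 0.01% Tween-20. Incubations ran 30 min at room temperature, with 10 ug/mL donor/acceptor beads.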
# 12-LOX inh – inhibitors of human 12S-lipoxygenase ALOX12; 580,000 tested, 1.1% active; purified 12hLO, xylenol orange hydroperoxide absorbance; P18054; Potency, µM (doses to about 108 µM), most hits filed as inhibitors
#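 Purified human 12hLO at 150 nM in 25 mM Hepes, 0.01% Triton X-100, pH 7.0, preincubated 15 min at room temperature with compound. Reaction started with 40 uM arachidonic acid, 30 min at room temperature. Hydroperoxide measured by Fe-xylenol orange, 573/405 nm absorbance ratio.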
# Hits are given with their value; 0 = inactive; ? = inconclusive; - = no result shown; ! = not confirmed by another sample; [ ] = remark or other dose. Rows were chosen to be rich in hits. Some 9% of all compounds tested hit in one or more screens of this group. Calls come from the whole dose curve; as a rule, active = well fitted curve in the direction sought with a large enough effect; inconclusive = small, poorly fitted or top-dose-only effect, or another doubt; inactive = no such curve, though single readings can be large; an effect the other way counts as inactive or inconclusive.
SMILES,G9a inh,BAZ2B inh,PLK1 PBD block,JMJD2A Tudor,HP1b binding inh,12-LOX inh
COC(=O)C1=C(C)N(c2cccc(C)c2)C(=O)/C1=C\c1cccs1,11.2µM,10µM,0,?,?,0
COc1cc(-c2nc(-c3ccccc3)c(-c3ccc(Br)cc3)[nH]2)cc(OC)c1O,10µM,28.2µM,-,44.7µM,?,20µM
O=C(O)c1cc(F)ccc1I,-,-,-,-,-,0
COc1ccc(C(C[N+](=O)[O-])c2c(-c3ccccc3)cc3ccccn23)cc1 (configuration not stated),?,0,0,?,?,?
Cc1ccc(NC(=O)c2cc(-n3cnnc3)ccc2Cl)cc1,0,0,0,0,0,0
Cc1ccc(C(=O)Nc2nc3ccccc3c(=O)s2)cc1,8.91µM,?,0,89.1µM,0,0
COc1ccc(N2CCN(C(C)C(=O)N3CCCC3)CC2)cc1 (configuration not stated),?,31.6µM,0,0.794µM,?,0
COCCn1c(CN2CCc3ccccc3C2)nc2c1c(=O)n(C)c(=O)n2C,-,0,0,0,0,0
CC(C)N1CC(C(=O)Nc2nc3ccccc3s2)CC1=O (configuration not stated),0,0,0,0,0,0
COc1ccc(N2C(=O)CSC2c2ccccc2[N+](=O)[O-])cc1 (configuration not stated),50µM,0,0,0,0,0
COc1ccc(CN2CCNC(=O)C2CC(=O)O)cc1OC (configuration not stated),?,0,0,0,0,0
Clc1cccc(-c2noc(-c3nc(-c4ccncc4)no3)n2)c1,-,-,-,-,-,0
COc1ccccc1-c1cc(NC(C)=O)c2ncc(-c3cccc(C(F)(F)F)c3)n2c1,-,-,0,-,-,?
O=C(COc1ccccc1/C=C\c1nc(O)c([N+](=O)[O-])c(=O)[nH]1)Nc1ccccc1,50µM,?,0,0,0,0
COc1ccccc1C1=Nn2c(nc3sc(C(=O)Nc4ccccc4Cl)c(C)c3c2=O)SC1,0,?,-,0,0,0
CCc1c(C)[nH]n(-c2nc(-c3ccccc3)cs2)c1=O,50µM,0,0,0[11.4 µM],0,0
CCSc1ncc(Cl)c(C(=O)Nc2c(C(=O)Nc3cccc(C)c3)oc3ccccc23)n1,0,0,-,0,0,0
O=C(CSc1nnc(-c2cccc(F)c2)o1)NC1CCCC1,0,0,0,0,0,0
CC(C)Oc1cccc(OCCN2C(=O)c3ccccc3C2=O)c1,0[12.7 µM],0,0,0,0,0
CC(C)=C1C(=O)NN(c2ccc(F)c(Cl)c2)C1=O,-,?,0,0,0,10µM
O=C(O)CN1CCN(Cc2ccccc2Cl)C1=O,0,0,0,0,0,0
Cc1cnc(CC2CCNC2)n1C1CC1 (configuration not stated),-,-,-,-,-,0
Cc1[nH]n(-c2ccccc2)c(=O)c1S(=O)(=O)c1ccccc1,45µM,0,0,0,0,?
COc1ccc(Nc2nnc(SC(C(=O)Nc3ccc(OC)c(Cl)c3)c3ccccc3)s2)cc1 (configuration not stated),20µM,0,0,0,0,0
Cc1ccsc1C(=O)N1CCC2(CC1)NC(=O)N(c1cccc(Cl)c1)N2,-,-,-,-,-,1.3µM
SMILES,G9a inh,BAZ2B inh,PLK1 PBD block,JMJD2A Tudor,HP1b binding inh,12-LOX inh
O=C(N/N=C/c1cccnc1)c1cc(O)c(O)c(O)c1,32µM,45µM,?,28µM,?,?
NS(=O)(=O)c1ccc(NC(=O)CSc2ncnc3ccccc23)cc1,0,79µM,?,0,0,0
COc1ccc(CNC(=O)CSCc2cnn(-c3ccccc3)c2-n2cccc2)cc1,32µM,0,0,0,0,?
COc1ccc(S(=O)(=O)n2cccc2)cc1OC,-,0,0,0,0,0
Cc1ccc(C2/C(=C(/O)c3cnn(-c4ccccc4)c3C)C(=O)C(=O)N2CCN2CCOCC2)o1 (configuration not stated),?,79µM,0,?,0,?
COc1ccc(-c2cccc(-c3cc(=O)oc4cc(OC)cc(OC)c34)c2)cc1,-,-,0,0,0,0
CC1(OC(=O)c2cccs2)C(=O)C=C2C=C(C3CC3)OC=C2C1=O (configuration not stated),-,-,0,0,0,?
Oc1c(C(c2ccccc2F)N2CCN(Cc3ccccc3)CC2)sc2nc(-c3ccco3)nn12 (configuration not stated),0,?,-,?,0,0
C#CCOCCOCCOCCNc1nc(N2CCOCC2)nc(N2CCN(C(=O)[C@H]([C@@H](C)O)n3cc(CCCCN)nn3)CC2)n1,44.7µM,?,0,0,0,?
S=c1[nH]c2ccc3ccccc3c2[nH]1,-,?,0,0,0,0
COc1cccc(NC(=O)C2Cc3ccccc3CN2C(=O)c2ccco2)c1 (configuration not stated),35µM,0,0,0,0,0
CCCCn1nnnc1SCC(=O)Nc1ccc(F)cc1,0,0,0,0,0,?
Cc1ccccc1NC(=O)c1c(C)oc2ccc(O)c(CN3CCN(C)CC3)c12,0,0,-,0,0,0
CC(C)(C)OC(=O)N[C@@H](CC(=O)OCc1ccccc1)C(=O)O,0,0,27µM,50µM,0,?
C=CCn1c(Cc2csc(N)n2)nnc1SCC(=O)OCC,0,28.2µM,0,44.7µM,0,0
Cc1cc(C)c2sc(N(CCCN(C)C)C(=O)c3ccc(S(=O)(=O)N(C)Cc4ccccc4)cc3)nc2c1,40µM,?,0,?,?,?
Cc1cccc(C)c1OCC(O)CN1CCN(c2ccccc2)CC1 (configuration not stated),71µM,?,0,0,0,0
Cc1ccc(C)c(-n2sc3ccc(F)cc3c2=O)c1,0[0.501 µM],17.8µM,2.12µM,14.1µM,0,1.58µM
CCCCn1c(N)c(N(CC(C)C)C(=O)c2cc(-c3ccco3)nc3ccccc23)c(=O)[nH]c1=O,0[0.501 µM],0,0,0,0,40µM
O=C1CC(N2CCC(O)CC2)C(=O)N1c1ccc(Br)cc1 (configuration not stated),?,0,0,0,0,?
CCc1ccc(N(C(C)=O)c2nc(CCl)cs2)cc1,18µM,0,0,0,0,?
COc1ccc(NC(=O)c2ccc3c(c2)c(C)c(C)n3Cc2ccc(F)cc2)c(OC)c1,?,0,-,?,0,0
CC(C)(C)OC(=O)NCCc1nnc(SCc2cccc(Cl)c2)o1,-,0,0,0,0,0
CCOC(=O)C1C(=O)C=C(c2cccs2)CC1c1ccccc1C (configuration not stated),0,0,0,0,0,0
O=C(Nc1ccccc1)Nc1cccc(Cl)c1,0[12.7 µM],0,0,0,0,0
COc1ccc2sc(N(CCCN(C)C)C(=O)c3ccc(S(=O)(=O)N(C)Cc4ccccc4)cc3)nc2c1,45µM,?,0,50µM,?,?
COc1cccc(C2CC(c3c(-c4ccccc4)c4cc(Cl)ccc4[nH]c3=O)=NN2S(C)(=O)=O)c1OC (configuration not stated),40µM,0,0,0,0,0

# Screening results from PubChem.
